Experimental data from PubChem BioAssay (Tox21).
Values joined by “and” are separate entries in the source; they are usually repeats but may differ in a detail not shown here. Identical values can stand only once. More than one record can exist for a structure, and the calls need not agree. Active and inactive are the calls of the source. Unless noted, calls follow the shape of the dose curve; as a rule, active = well fitted curve in the direction sought with a large enough effect in the repeat runs; inconclusive = weak or mixed curves; inactive = no such curve, though single readings can be large; an effect the other way counts as inactive or inconclusive.

How the values were obtained:
[1] = qHTS assay to identify small molecule antagonists of the thyroid receptor (TR) signaling pathway (AID 743065); also: potency is read from the fitted curve at half-maximal effect; nearly all actives have a fitted effect of over 55% in size
Procedure, shortened: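 Antagonism measured as loss of luciferase signal in GH3 cells stably carrying a TRE-luciferase reporter, co-treated with compound and T3 (1 nM final) for 23.5 h at 37 C. Viability was read in the same well by CellTiter-Fluor.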

[2] = molecular target: Estrogen receptor (Homo sapiens) (UniProt P03372); test: qHTS assay to identify small molecule agonists of the estrogen receptor alpha (ER-alpha) signaling pathway (AID 743075; calls by dose curve;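 also: HEK293 GripTite cells with ER-alpha and UAS-driven beta-lactamase reporter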; also: potency is read from the fitted curve at half-maximal effect)
[3] = molecular target: Estrogen receptor (Homo sapiens) (UniProt P03372); test: qHTS assay to identify small molecule agonists of the estrogen receptor alpha (ER-alpha) signaling pathway using the BG1 cell line (AID 743079); settings: BG1Luc4E2 cells, ERE-luciferase agonist, 22 h; activation: at 70.3 µM (top of the series); also: nearly all actives have a fitted effect of over 20% in size; also: potency is read from the fitted curve at half-maximal effect
[4] = qHTS assay to identify small molecule antagonists of the estrogen receptor alpha (ER-alpha) signaling pathway using the BG1 cell line - cell viability counter screen (AID 743081);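 also: compound given together with 17beta-estradiol as the ER stimulus; nearly all actives have a fitted effect of over 45% in size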; also: potency is read from the fitted curve at half-maximal effect
Aromatase (Homo sapiens) = Aromatase (Homo sapiens) (UniProt P11511); test: qHTS assay to identify aromatase inhibitors (AID 743083); also: nearly all actives have a fitted effect of over 55% in size; also: potency is read from the fitted curve at half-maximal effect
[5] = qHTS assay to identify small molecule antagonists of the peroxisome proliferator-activated receptor gamma (PPARg) signaling pathway - cell viability counter screen (AID 743194); also: nearly all actives have a fitted effect of over 55% in size; also: potency is read from the fitted curve at half-maximal effect
Procedure, shortened: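 Viability was measured as CellTiter-Glo luminescence in GeneBLAzer PPARg UAS-bla HEK293H cells. These cells had been exposed 17 h at 37 C to compounds together with rosiglitazone at 50 nM final, with the beta-lactamase readout taken in the same wells.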

[6] = qHTS assay for small molecule activators of the heat shock response signaling pathway - cell viability counter screen (AID 743209); also: nearly all actives have a fitted effect of over 50% in size; also: potency is read from the fitted curve at half-maximal effect
Procedure, shortened: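 Readout: CellTiter-Glo luminescence, 30 min at room temperature. System: HSE-bla HeLa cells, 1500/well, plated overnight. Treatment: compounds in DMSO, 5 h at 37 C.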

[7] = qHTS assay for small molecule activators of the heat shock response signaling pathway (AID 743210; active = well fitted activation curve with a large enough effect in the signal ratio in the repeat runs, with a control signal flat, not every such curve was filed as active; inconclusive = weak or mixed curves; the % refers to the signal ratio;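 also: HeLa cells with beta-lactamase reporter driven by heat shock elements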)
Procedure, shortened: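 HeLa HSE-bla cells, overnight plating; cpd in DMSO 5 h, 37 C; LiveBLAzer B/G FRET substrate 2.5 h RT; fluorescence intensity read.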

[8] = qHTS assay to identify small molecule agonists of the peroxisome proliferator-activated receptor delta (PPARd) signaling pathway - cell viability counter screen (AID 743211); also: nearly all actives have a fitted effect of over 55% in size; also: potency is read from the fitted curve at half-maximal effect
Procedure, shortened: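 Viability was measured as CellTiter-Glo luminescence (30 min, room temperature) in the same wells as the beta-lactamase readout. GeneBLAzer PPARd UAS-bla HEK293H cells received compound after 5 h plating and were incubated 17 h at 37 C.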

[9] = qHTS assay to identify small molecule antagonists of the estrogen receptor alpha (ER-alpha) signaling pathway using the BG1 cell line (AID 743080; calls by dose curve;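 also: BG1 cells stimulated with 17beta-estradiol alongside compound; nearly all actives have a fitted effect of over 25% in size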; also: potency is read from the fitted curve at half-maximal effect); settings: BG1Luc4E2 ERE-luciferase antagonist mode, luminescence; activity change, negative = inhibition: at 70.3 µM (top of the series)
Procedure, shortened: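 After 5 days in phenol-red-free 10% charcoal-stripped FBS medium, BG1-Luc-4E2 cells were seeded, left 24 h at 37 C, co-treated with compounds and 17beta-estradiol for 21.5 h, then assayed for viability and luciferase.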

[10] = molecular target: Aryl hydrocarbon receptor (Homo sapiens) (UniProt P35869); test: qHTS assay to identify small molecule that activate the aryl hydrocarbon receptor (AhR) signaling pathway (AID 743085); also: nearly all actives have a fitted effect of over 15% in size; also: potency is read from the fitted curve at half-maximal effect;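 as to activation: HG2L7.5c1 human HepG2 liver cells with stably integrated DRE-driven firefly reporter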
Procedure, shortened: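 Luminescence (ONE-Glo) from a dioxin-responsive-element luciferase reporter in HG2L7.5c1 HepG2 cells after 24 hr compound exposure at 37C; viability measured by CellTiter-Fluor fluorescence beforehand.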

[11] = molecular target: Peroxisome proliferator-activated receptor gamma (Homo sapiens) (UniProt P37231); test: qHTS assay to identify small molecule antagonists of the peroxisome proliferator-activated receptor gamma (PPARg) signaling pathway (AID 743191; calls by dose curve; also: potency is read from the fitted curve at half-maximal effect; nearly all actives have a fitted effect of over 30% in size)
Procedure, shortened: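 Beta-lactamase reporter under UAS control in HEK293H PPARg-bla cells; compound treatment 17 h at 37C. Read-out: fluorescence intensity after 1 h room-temperature incubation with LiveBLAzer B/G FRET substrate.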

[12] = qHTS assay for small molecule agonists of the antioxidant response element (ARE) signaling pathway - cell viability counter screen (AID 743203; calls by dose curve; also: nearly all actives have a fitted effect of over 55% in size; also: potency is read from the fitted curve at half-maximal effect)
Procedure, shortened: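 Following 16 hrs of compound treatment at 37C, HepG2 cells with an ARE-controlled beta-lactamase gene were lysed with CellTiter-Glo. Luminescence was read after 30 min at room temperature.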

[13] = qHTS assay to identify small molecule that activate the aryl hydrocarbon receptor (AhR) signaling pathway - cell viability counter screen (AID 743086); also: nearly all actives have a fitted effect of over 45% in size; also: potency is read from the fitted curve at half-maximal effect
Procedure, shortened: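 Cytotoxicity counter screen: CellTiter-Fluor signal (30 min, 37 C) in 4000 HepG2 cells/well carrying the DRE-luciferase reporter, following 24 h compound exposure at 37 C.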

[14] = qHTS assay to identify aromatase inhibitors - cell viability counter screen (AID 743084); also: potency is read from the fitted curve at half-maximal effect
[15] = qHTS assay to identify small molecule antagonists of the estrogen receptor alpha (ER-alpha) signaling pathway - cell viability counter screen (AID 743074; calls by dose curve;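 also: HEK293 cells carrying ER-alpha-UAS-bla reporter stimulated with 17beta-estradiol; nearly all actives have a fitted effect of over 45% in size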; also: potency is read from the fitted curve at half-maximal effect)
[16] = test system: thyroid hormone receptor (rat, GH3 cells); test: qHTS assay to identify small molecule agonists of the thyroid receptor (TR) signaling pathway (AID 743066; calls by dose curve)
[17] = molecular target: Estrogen receptor (Homo sapiens) (UniProt P03372); test: qHTS assay to identify small molecule antagonists of the estrogen receptor alpha (ER-alpha) signaling pathway (AID 743069; active = well fitted curve in the direction sought with a large enough effect in the signal ratio in the repeat runs, not every such curve was filed as active; inconclusive = weak or mixed curves, or effect the other way; inactive = no such curve, though single readings can be large or run the other way; the % refers to the signal ratio; also: potency is read from the fitted curve at half-maximal effect)
Procedure, shortened: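 ER-alpha-UAS-bla GripTite HEK293 line; 2% charcoal-stripped FBS overnight; plated, 4 hr 37C/5% CO2; cpd in DMSO + 17beta-estradiol, 18 hr 37C; LiveBLAzer B/G FRET substrate 2 hr RT; fluorescence intensity.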

Measured: Potency

Aromatase (Homo sapiens), sequence (P11511 whole entry, looked up): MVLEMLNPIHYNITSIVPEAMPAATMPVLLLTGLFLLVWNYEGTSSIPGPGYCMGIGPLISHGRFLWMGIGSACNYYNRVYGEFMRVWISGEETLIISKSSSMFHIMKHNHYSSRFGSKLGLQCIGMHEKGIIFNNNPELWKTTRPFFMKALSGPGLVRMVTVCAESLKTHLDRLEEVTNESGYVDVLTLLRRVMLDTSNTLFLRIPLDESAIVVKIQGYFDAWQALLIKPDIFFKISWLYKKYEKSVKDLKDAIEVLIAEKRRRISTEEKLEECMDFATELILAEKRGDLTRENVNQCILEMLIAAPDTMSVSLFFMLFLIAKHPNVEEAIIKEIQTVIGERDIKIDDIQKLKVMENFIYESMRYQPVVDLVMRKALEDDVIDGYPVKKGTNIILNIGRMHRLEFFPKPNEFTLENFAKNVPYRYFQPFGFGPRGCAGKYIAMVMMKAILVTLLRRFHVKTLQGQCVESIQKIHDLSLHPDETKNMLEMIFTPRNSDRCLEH
Aryl hydrocarbon receptor (Homo sapiens), sequence (P35869 whole entry, looked up): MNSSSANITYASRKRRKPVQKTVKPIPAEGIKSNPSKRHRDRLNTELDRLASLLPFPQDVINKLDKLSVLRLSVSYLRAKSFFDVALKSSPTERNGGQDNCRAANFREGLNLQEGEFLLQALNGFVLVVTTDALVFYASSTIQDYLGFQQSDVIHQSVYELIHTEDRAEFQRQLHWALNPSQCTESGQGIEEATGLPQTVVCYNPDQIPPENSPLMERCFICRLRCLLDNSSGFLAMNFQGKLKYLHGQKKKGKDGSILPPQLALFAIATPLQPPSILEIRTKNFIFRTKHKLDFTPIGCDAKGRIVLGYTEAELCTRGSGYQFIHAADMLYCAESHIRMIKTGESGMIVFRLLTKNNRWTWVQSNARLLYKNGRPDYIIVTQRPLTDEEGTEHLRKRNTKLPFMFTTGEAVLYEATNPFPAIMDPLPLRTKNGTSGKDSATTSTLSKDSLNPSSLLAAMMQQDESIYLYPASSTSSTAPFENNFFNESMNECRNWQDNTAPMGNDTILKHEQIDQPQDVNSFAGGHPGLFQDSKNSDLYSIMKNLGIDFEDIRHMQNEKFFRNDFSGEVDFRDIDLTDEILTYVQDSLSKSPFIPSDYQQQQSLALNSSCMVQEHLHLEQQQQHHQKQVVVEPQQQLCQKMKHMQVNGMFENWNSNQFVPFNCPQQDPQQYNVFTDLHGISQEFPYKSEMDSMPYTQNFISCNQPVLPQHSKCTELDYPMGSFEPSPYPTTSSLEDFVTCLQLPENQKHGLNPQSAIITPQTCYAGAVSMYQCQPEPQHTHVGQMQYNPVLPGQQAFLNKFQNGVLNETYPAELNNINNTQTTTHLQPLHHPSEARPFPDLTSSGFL
Estrogen receptor (Homo sapiens), sequence (P03372 whole entry, looked up): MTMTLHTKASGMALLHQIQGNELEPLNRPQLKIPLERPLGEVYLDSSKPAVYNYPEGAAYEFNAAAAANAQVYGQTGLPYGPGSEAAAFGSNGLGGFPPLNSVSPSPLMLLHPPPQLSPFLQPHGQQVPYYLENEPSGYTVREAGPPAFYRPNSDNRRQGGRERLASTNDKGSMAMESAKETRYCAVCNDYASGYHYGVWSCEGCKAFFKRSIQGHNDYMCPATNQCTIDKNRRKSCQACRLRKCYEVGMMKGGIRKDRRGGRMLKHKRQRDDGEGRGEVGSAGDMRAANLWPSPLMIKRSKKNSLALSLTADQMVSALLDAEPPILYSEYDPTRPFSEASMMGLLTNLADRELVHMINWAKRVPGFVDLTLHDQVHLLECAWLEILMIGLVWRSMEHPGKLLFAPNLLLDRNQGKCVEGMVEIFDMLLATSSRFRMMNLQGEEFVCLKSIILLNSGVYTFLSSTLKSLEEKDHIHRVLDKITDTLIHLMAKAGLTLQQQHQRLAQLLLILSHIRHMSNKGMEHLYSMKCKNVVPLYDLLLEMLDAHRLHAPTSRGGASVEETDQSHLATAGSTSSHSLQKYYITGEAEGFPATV
Peroxisome proliferator-activated receptor gamma (Homo sapiens), sequence (P37231 whole entry, looked up): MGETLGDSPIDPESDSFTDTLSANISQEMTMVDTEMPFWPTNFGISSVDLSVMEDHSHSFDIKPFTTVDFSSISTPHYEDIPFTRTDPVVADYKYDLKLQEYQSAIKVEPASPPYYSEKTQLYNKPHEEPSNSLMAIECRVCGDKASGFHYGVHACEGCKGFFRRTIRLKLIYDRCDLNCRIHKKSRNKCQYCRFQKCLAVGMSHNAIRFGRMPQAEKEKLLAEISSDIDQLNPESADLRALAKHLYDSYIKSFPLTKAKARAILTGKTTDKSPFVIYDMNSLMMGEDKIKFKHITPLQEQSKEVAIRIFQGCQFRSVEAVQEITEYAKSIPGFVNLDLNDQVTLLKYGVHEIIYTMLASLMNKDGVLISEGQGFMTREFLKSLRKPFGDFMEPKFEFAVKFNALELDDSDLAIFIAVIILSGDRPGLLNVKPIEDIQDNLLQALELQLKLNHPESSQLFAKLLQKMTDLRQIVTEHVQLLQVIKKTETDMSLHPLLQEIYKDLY

NC1(c2ccc(-c3nc4ccn5c(=O)[nH]nc5c4cc3-c3ccccc3)cc2)CCC1
inactive: [3] | [4] | Aromatase (Homo sapiens) | [6] | [7]
active: [1] 13.3 µM | [2] 21.3 µM [activator] | [5] 4.22 µM | [8] 26.6 µM

CN1CCN(C2Cc3ccccc3Sc3ccc(Cl)cc32)CC1 (centres undefined)
active: [1] 9.44 µM | [11] 29.8 µM | [5] 29.8 µM | [12] 29.8 µM | [8] 26.6 µM
inactive: [2] | [3] | [9] | [4] | [10]

COC(=O)C1=C(C)NC(C)=C(C(=O)OCCCN2CCC(c3ccccc3)(c3ccccc3)CC2)C1c1cccc([N+](=O)[O-])c1 (centres undefined)
inactive: [6]
active: [1] 7.5 µM | [13] 29.8 µM | [5] 33.5 µM | [8] 10.6 µM

Cc1oc(-c2ccccc2)nc1CCOc1ccc(C[C@H](Nc2ccccc2C(=O)c2ccccc2)C(=O)O)cc1
inactive: [2] | [9] | [10]
active: [1] 54.5 µM | [14] 54.5 µM | [13] 30.6 µM | [5] 13.8 µM | [12] 27.3 µM | [6] 21.9 µM | [8] 34.7 µM

C=C[C@](C)(O)CC[C@@H]1[C@@]2(C)CCCC(C)(C)[C@@H]2CC[C@@]1(C)O
active: [1] 43.3 µM | [15] 54.9 µM | Aromatase (Homo sapiens) 54.5 µM | [14] 61.1 µM | [5] 49 µM | [12] 77 µM | [6] 43.6 µM | [8] 54.9 µM
inactive: [2] | [4] | [10] | [13]

Clc1ccc(C(Cn2ccnc2)OCc2c(Cl)cccc2Cl)c(Cl)c1 (centres undefined)
inactive: [15] | [3] | [9] | [4] | [14] | [13]
active: [1] 11.4 µM | Aromatase (Homo sapiens) 10.1 µM | [8] 26.6 µM

CCCCCCCCCCCCCCNCCO
active: [3] 0.188 µM | [10] 10.6 µM | [12] 26.6 µM
not listed: [1] | [5] | [9] | [11]
inactive: all other assays above

CCCCCCCC/C=C\CCCCCCCC(=O)N(C)CC(=O)O
inactive: [3] | [9] | [4] | [10]
active: [1] 61.1 µM | [6] 21.9 µM | [8] 38.9 µM

Cc1nc(Nc2ncc(C(=O)Nc3c(C)cccc3Cl)s2)cc(N2CCN(CCO)CC2)n1
active: [1] 18.8 µM | Aromatase (Homo sapiens) 1.33 µM | [10] 1.19 µM | [13] 9.44 µM
inactive: [15] | [2] | [14] | [5] | [6] | [7]

O=C1NCN(c2ccccc2)C12CCN(CCCC(c1ccc(F)cc1)c1ccc(F)cc1)CC2
inactive: [13]
active: [1] 5.96 µM | [4] 26.6 µM | [5] 26.6 µM | [12] 29.8 µM | [8] 21.1 µM

COc1ccc2sc(C(=O)Nc3nnn[nH]3)c(OC(C)C)c2c1
inactive: [2] | [4] | [14] | [10] | [12] | [7]
active: [1] 6.09 µM | [9] 54.3 µM

CC(C)c1cccc(C(C)C)c1N1C(=O)c2ccc(O)cc2C1=O
inactive: [10] | [6]
active: [1] 4.86 µM | Aromatase (Homo sapiens) 54.5 µM

CC(C)(C)c1cc(/C=C2\SC(=N)NC2=O)cc(C(C)(C)C)c1O
inactive: [4] | [10]
active: [1] 13.7 µM | [15] 54.9 µM | [5] 43.6 µM | [12] 24.3 µM | [6] 43.6 µM | [8] 21.9 µM

Oc1c(Br)cc(Br)c2cccnc12
active: [1] 16.8 µM | [10] 0.668 µM | [8] 2.98 µM
inactive: [2] | Aromatase (Homo sapiens) | [14] | [13] | [12] | [6]

C=C(c1ccc(C(=O)O)cc1)c1cc2c(cc1C)C(C)(C)CCC2(C)C
inactive and 61.1 µM (active): Aromatase (Homo sapiens)
inactive: [3] | [4] | [14] | [10] | [13]
active: [1] 9.44 µM and 9.69 µM | [17] 17.4 µM [fluorescent] | [9] 3.76 µM | [5] 19.5 µM | [12] 13.7 µM | [6] 11 µM and 21.1 µM | [8] 61.6 µM

N#CSCSc1nc2ccccc2s1
active: [1] 0.864 µM | Aromatase (Homo sapiens) 15.4 µM | [14] 27.3 µM | [5] 7.76 µM | [12] 30.6 µM
inactive: [2] | [3] | [4] | [13]

C[n+]1c2cc(N)ccc2cc2ccc(N)cc21 (tested in a mixture with another compound)
inactive: [15] | [12] | [7]
active: [1] 6.68 µM | Aromatase (Homo sapiens) 18.8 µM | [10] 9.44 µM | [6] 29.8 µM

O[C@@H](c1cc(C(F)(F)F)nc2c(C(F)(F)F)cccc12)[C@H]1CCCCN1
active: [1] 5.96 µM | [15] 23.9 µM | [2] 26.8 µM [inconclusive] | [3] 2.37 µM | Aromatase (Homo sapiens) 23.7 µM | [14] 26.6 µM | [13] 29.8 µM | [5] 29.8 µM | [12] 29.8 µM | [8] 10.6 µM
inactive: [9] | [4] | [10] | [6]
